KB-3-1 cytotox: qHTS assay for MDR1-selective chemotherapeutics: Primary screen using the parental adenocarcinoma cell KB-3-1. KB-3-1 viability, CellTiter-Glo ATP luminescence, 72 h. Potency, µM (top dose mostly 46.1 µM), usual class: cytotoxic. 400,000 compounds, 1.4% hits. AID 1347075, 2019; further: on the % scale 0 is the no-effect control and ±100 the full control effect; nearly all actives have a fitted effect of over 60% in size
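Cytotoxicity in the drug-sensitive parental line KB-3-1 was scored as loss of CellTiter-Glo luminescence following 72 h incubation with compound. Values come from curve fitting of normalized concentration-response data.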
KB-V1 cytotox: qHTS assay for MDR1-selective chemotherapeutics: Primary screen using the drug-selected MDR subline cells KB-V1; KB-V1 MDR cells viability, CellTiter-Glo, 72 h; Potency, µM (titrated, usually from 46.1 µM), hits mostly cytotoxic; 400,000 compounds, 3.4% hits; AID 1347076, 2019; further: on the % scale 0 is the no-effect control and ±100 the full control effect; nearly all actives have a fitted effect of over 60% in size
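KB-V1, DMEM (no phenol red) + 10% FBS; cpd pin-transferred, titration series; 72 h, 37 degrees C; CellTiter-Glo, luminescence. Data normalized, curve-fit.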
TSG101-PTAP inh: qHTS Assay for Iinhibitors of HIV-1 Budding by Blocking the Interaction of PTAP/TSG101; Potency, µM (series often up to 115 µM), without a hit: top-dose activity change, negative = inhibition, actives largely listed as inhibitors; Fluorescence polarization, FITC-PTAP peptide / Tsg101 binding; Tumor susceptibility gene 101 protein (Homo sapiens), Q99816; AID 493005, 2010; 340,000 tested, under 10 active; active means well fitted inhibition curve with a large enough effect in the main read-out, with a control signal flat, not every such curve was filed as active; inconclusive means small, poorly fitted or top-dose-only effect, or effect the other way, or a change in a side signal; inactive means no such curve, though single readings can be large or run the other way; further: % of control where 0% means no effect
Target sequence (Q99816 whole entry, looked up): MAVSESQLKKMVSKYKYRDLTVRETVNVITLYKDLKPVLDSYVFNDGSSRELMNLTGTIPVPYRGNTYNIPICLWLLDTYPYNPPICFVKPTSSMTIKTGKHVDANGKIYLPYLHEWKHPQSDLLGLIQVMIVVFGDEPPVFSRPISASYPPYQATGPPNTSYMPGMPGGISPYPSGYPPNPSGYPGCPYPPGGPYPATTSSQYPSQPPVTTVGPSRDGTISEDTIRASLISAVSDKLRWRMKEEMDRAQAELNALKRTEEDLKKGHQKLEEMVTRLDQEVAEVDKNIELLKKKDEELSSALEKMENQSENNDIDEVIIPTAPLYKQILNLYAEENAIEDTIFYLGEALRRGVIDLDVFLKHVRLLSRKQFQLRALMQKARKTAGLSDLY
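Steps: Tsg101 binding domain dispensed (10 uM final), compounds pinned in DMSO, FITC-labeled PTAP-motif peptide added (50 nM final); after 20 min binding at room temperature, polarization measured.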
MCF10A rerep: A quantitative high throughput screen for small molecules that induce DNA re-replication in MCF 10a normal breast cells; MCF 10A DNA re-replication, Hoechst nuclear intensity, 48 h; Potency, µM (series often up to 46.1 µM), inactives show at the highest dose activity, positive = re-replication, usual class: activators; 350,000 compounds, 2.9% hits; further: % of control where 0% means no effect; nearly all actives have a fitted effect of over 50% in size
PINK1 expr mod: A Quantitative High throughput Screen to Identify Chemical Modulators of PINK1 Expression. AID 624263, 2012. PINK1 immunofluorescence, high-content cytometry, 24 h. 410,000 compounds, 0.2% hits. Potency, µM (doses to about 76.6 µM), for inactives: top-dose activation (PINK1 increase), hits mostly activators; active means well fitted activation curve with a large enough effect; inconclusive means small, poorly fitted or top-dose-only effect; cell line not stated here; further: % of control where 0% means no effect; nearly all actives have a fitted effect of over 65% in size
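Compound titrations (5 concentrations, 24 h) on a stable cell line; DMSO and CCCP controls. Endpoint: fixed-cell PINK1 immunofluorescence with mitochondrial, cell and nuclear markers, scanned by microplate cytometer.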
SW480 rerep: A quantitative high throughput screen for small molecules that induce DNA re-replication in SW480 colon adenocarcinoma cells. SW480 DNA re-replication, Hoechst DNA content imaging, 48 h. Potency, µM (top dose mostly 46.1 µM), without a hit: at the top dose re-replication activation, usual class: activators. 340,000 compounds, 1.8% hits; further: % of control where 0% means no effect; nearly all actives have a fitted effect of over 55% in size
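Quantitative HTS format with DMSO vehicle controls; 48 hr drug incubation at 37 C, then 40 min Hoechst staining and scanning imager measurement at 405 nm excitation.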
* marks the source's active call; other numbers are inactive results; i = inactive; ? = inconclusive; nt = no result given; [ ] = remark or other dose. The list is not random: actives were taken first. Their share in the collection is about 6.8%. Unless noted, the call rests on the fitted dose curve; in most records, active means well fitted curve in the direction sought with a large enough effect; inconclusive means small, poorly fitted or top-dose-only effect, or another doubt; inactive means no such curve, though single readings can be large; an effect the other way counts as inactive or inconclusive. Potency means the concentration at half of the fitted maximal effect.

SMILES	KB-3-1 cytotox	KB-V1 cytotox	TSG101-PTAP inh	MCF10A rerep	PINK1 expr mod	SW480 rerep
CC(C)(Oc1ccc(Br)cc1)C(=O)N1CCc2ccccc21	i	21µM*	-3%	?	3%[38.3 µM]	-6%
Cc1ccc(C)n1-c1ccc(C(=O)NC2CCN(Cc3ccccc3)CC2)cc1	?	2.3µM*	-1%	?	2%	?
Cc1nn(-c2ccccc2)c(Cl)c1C(=O)NCc1cccs1	i	15µM*	-5%	16%	0%	-3%
C(=C\c1nccc2c1[nH]c1ccccc12)/c1ccccc1	?	i	-1%	?	20%	12µM*
CCCn1c(=O)c(C(=O)Nc2ccccc2C(=O)OCC)c(O)c2ccccc21	?	?	0%	11µM*	5%[38.3 µM]	?
COc1ccc(CCNC(=O)c2cc3c(=O)n4cccc(C)c4nc3n(CC3CCCO3)c2=N)cc1 (stereo not drawn)	i	i	2%	9.2µM*	-1%	8.2µM*
Cc1ccccc1C(=O)N1CCN(c2ccc(NC(=O)c3ccc([N+](=O)[O-])o3)cc2)CC1	5.8µM*	?	-2%	?	3%	1.6µM*
O=C1N=C2SCCN2C(=O)C1Cc1ccc(Cl)cc1 (stereo not drawn)	nt	nt	nt	11%	nt	-2%
Cc1ccc(C(=O)O/N=C(\N)c2ccccn2)c(C)c1	?	?	-7%	7.3µM*	-2%	?
Cc1c(C)n(Cc2ccc(Cl)cc2)c2ccc(C(=O)NCCN3CCOCC3)cc12	?	i	0%	12µM*	-1%	?
Cc1ccc(CN2CCC(NC(=O)c3ccccc3)CC2)cc1	i	i	1%	10%	0%	3%
O=C(NCc1cccs1)C1CCCN(c2ncccn2)C1 (stereo not drawn)	i	?	-1%	0%	4%[38.3 µM]	1%
CCOC(=O)c1cccc(NC(=O)CSc2nnc(COc3ccccc3)n2CC)c1	i	12µM*	-5%	?	19%[38.3 µM]	1%
CCOc1ccc(-c2cnc3n2CCC3)cc1	?	?	0%	9%	6%	9.2µM*
CCn1c(=N)n(CC(=O)c2ccc(Cl)c(Cl)c2)c2ccccc21	?	16µM*	-1%	26µM*	-1%	?
O=c1[nH]c(CSc2ccccn2)nc2c1cnn2-c1ccccc1	i	21µM*	0%	-1%	1%	-4%
O=C(c1cccc(F)c1)N1CCC[C@@]2(CCN(c3ccncc3)C2)C1	nt	nt	nt	nt	-1%	nt
COc1ccc(CC(=O)Nc2cccc(-c3nnc(-c4ccco4)o3)c2)cc1	i	?	1%	14%	11%	-5%
COc1ccc(N2CCN(C(=O)CCNS(=O)(=O)c3ccccc3)CC2)cc1	i	i	-4%	26µM*	3%	27%
COc1cccc(CNC(=O)CSC2=Nc3ccccc3N=C(c3ccc(F)cc3)C2)c1	i	i	nt	nt	3%	nt
CCCc1nc2oc3c(NCCCN(C)C)ncnc3c2c2c1CCCC2	i	?	-12%	15µM*	0%	?
c1ccc(CCNc2c3c(nc4ncnn24)CCC3)cc1	i	12µM*	nt	-10%	-2%[38.3 µM]	-6%
S=C(Nc1ccc(Cl)cc1)Nc1ccc2c(c1)OCCO2	i	i	1%	11%	2%	5.2µM*
CCN(CC(=O)Nc1ccccc1OC)CC(=O)Nc1ccccc1C(F)(F)F	i	?	0%	?	0%	?
CCN(C(=O)c1cc2cc3ccc(OC)cc3nc2o1)c1cccc(C)c1	?	?	nt	nt	1%	nt
SMILES	KB-3-1 cytotox	KB-V1 cytotox	TSG101-PTAP inh	MCF10A rerep	PINK1 expr mod	SW480 rerep
c1ccc(NC2=Nc3cccc4cccc2c34)cc1	i	i	2%	-39%	1%	-3%
COc1ccc2c(C#N)c3ccccn3c2c1	i	i	?	23µM*	0%	?
Cc1cccc(N2CCN(C(=O)c3cccc(-n4c(C)nc5cccnc54)c3)CC2C)c1 (stereo not drawn)	i	i	nt	nt	-1%	nt
Cc1cc(NC(=O)CSc2nc3c(cc2C#N)CCC3)no1	i	i	-4%	?	8%	15µM*
CC1CCC(C(C)C)C(O)C1 (stereo not drawn)	nt	nt	nt	-5%	nt	-5%
CCC(=O)Nc1cc(ON=C(C)C)cc([N+](=O)[O-])c1	i	i	-5%	-3%	3%	-5%
COc1ccc(OCC(=O)Nc2ccccc2N2CCCCC2)cc1	?	i	0%	3.3µM*	6%	12µM*
CS(=O)(=O)N1N=C(c2ccccc2)CC1c1ccc2c(c1)OCO2 (stereo not drawn)	i	i	?	-5%	22%	1%
Clc1ccc2c(c1)[C@H]1OCC[C@H]1[C@@H](c1ccco1)N2	i	i	-3%	-2%	1%	-3%
O=C(CCc1ccccc1)N1CCCN(C(=O)CCc2ccccc2)CC1	i	21µM*	-1%	-13%	-4%	60%
CC(C)(C)c1ccc(-c2nc(C#N)c(NCc3cccnc3)o2)cc1	i	21µM*	-5%	?	0%	9%
O=C(N/N=C/c1cccnc1)c1cc(-c2cccs2)nc2ccccc12	16µM*	?	1%	?	9%	?
O=C(NCc1cccnc1)C1CC2c3ccccc3C1c1ccccc12 (stereo not drawn)	i	i	-3%	6%	0%	0%
Cc1ccc(C2C(C(=O)c3cc4ccccc4o3)=C(O)C(=O)N2c2cc(C)on2)cc1 (stereo not drawn)	i	i	-6%	9.2µM*	-1%	?
CC1=C(C(=O)Nc2ccccc2)C(CC(C)C)n2nc(SCc3ccccc3C)nc2N1 (stereo not drawn)	i	i	nt	nt	1%	nt
CCOc1ccc(CNC(=O)C2CCN(c3nc4ccccc4nc3C(F)(F)F)CC2)cc1OC	i	i	nt	nt	0%	nt
Clc1ccccc1-c1nc(NCCN2CCOCC2)c2ccccc2n1	nt	nt	nt	nt	-1%	nt
O=C(CSc1nc(-c2cccs2)nc2cc(=O)[nH]n12)Nc1ccccc1Cl	i	i	nt	nt	1%	nt
CC(C)CN(C(=O)COC(=O)C12CC3CC(CC(O)(C3)C1)C2)c1c(N)n(Cc2ccccc2)c(=O)[nH]c1=O	i	i	nt	nt	2%	nt
